Laboratory results reported in PubChem BioAssay AID1445 (SRMLSC, 2008).
The campaign covered roughly 220,000 compounds. About 910 (0.41%) were called active. For the sample, actives were picked, then their nearest neighbours and some compounds at random. Measured potencies and affinities stand elsewhere. A number with no mark means an inactive call.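 Rule for the calls: active = primary inhibition above the hit cutoff, then over 50% inhibition at one or more dose response concentrations (cut at about 23% in these data, passing the limit was not always enough); inconclusive = conflicting primary data, or primary hits not chosen for dose response; inactive = low primary inhibition, or under 50% at every dose.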

What follows are compounds tested against Aminopeptidase N (Plasmodium falciparum (isolate 3D7)) (UniProt O96935) (assay: malaria alanyl aminopeptidase activity blockers – biochemical, fluorogenic H-Leu-NHMec substrate, 1536-well (AID 1445;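 note: plate controls were DMSO full reaction for no effect and no enzyme background for full effect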)). Conditions: recombinant M1AAP, H-Leu-NHMec fluorogenic kinetic assay; at 30 µM, stronger effect = higher value unless noted.
Sequence of Aminopeptidase N (Plasmodium falciparum (isolate 3D7)) (O96935 whole entry, looked up): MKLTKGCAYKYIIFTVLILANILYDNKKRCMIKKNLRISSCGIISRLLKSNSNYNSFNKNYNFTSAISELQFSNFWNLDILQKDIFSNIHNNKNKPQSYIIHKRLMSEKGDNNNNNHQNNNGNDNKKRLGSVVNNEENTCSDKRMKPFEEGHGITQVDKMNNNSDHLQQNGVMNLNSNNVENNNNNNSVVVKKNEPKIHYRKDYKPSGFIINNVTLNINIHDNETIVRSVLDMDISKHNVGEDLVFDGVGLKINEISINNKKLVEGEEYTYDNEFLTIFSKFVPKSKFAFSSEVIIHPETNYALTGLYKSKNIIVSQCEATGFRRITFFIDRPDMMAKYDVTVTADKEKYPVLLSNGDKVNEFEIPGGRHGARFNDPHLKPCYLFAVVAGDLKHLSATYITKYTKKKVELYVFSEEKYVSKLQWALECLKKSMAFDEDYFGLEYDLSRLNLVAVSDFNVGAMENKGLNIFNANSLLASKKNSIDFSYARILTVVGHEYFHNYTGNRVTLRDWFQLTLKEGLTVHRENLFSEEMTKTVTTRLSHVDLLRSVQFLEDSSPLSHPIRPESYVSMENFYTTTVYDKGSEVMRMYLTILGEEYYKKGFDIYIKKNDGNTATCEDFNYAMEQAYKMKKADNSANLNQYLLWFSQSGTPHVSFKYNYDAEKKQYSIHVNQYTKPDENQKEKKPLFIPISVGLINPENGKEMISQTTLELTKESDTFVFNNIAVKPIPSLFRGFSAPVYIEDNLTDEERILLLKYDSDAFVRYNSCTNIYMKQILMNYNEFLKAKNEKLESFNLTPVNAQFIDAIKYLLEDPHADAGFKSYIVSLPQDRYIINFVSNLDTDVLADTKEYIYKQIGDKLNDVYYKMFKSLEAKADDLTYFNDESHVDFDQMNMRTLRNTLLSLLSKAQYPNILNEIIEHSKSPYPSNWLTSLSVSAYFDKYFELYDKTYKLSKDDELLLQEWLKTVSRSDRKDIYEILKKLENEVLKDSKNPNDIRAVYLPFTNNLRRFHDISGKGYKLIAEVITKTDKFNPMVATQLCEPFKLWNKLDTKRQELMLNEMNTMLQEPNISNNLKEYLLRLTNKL

Row | Compound | inhibition
1 | O=C(O)CC1S/C(=N/N=C/c2ccc(-c3ccc(Cl)cc3[N+](=O)[O-])o2)NC1=O (stereo not drawn) | 20.8%
2 | CCOC(=O)CSCC(=O)Nc1nnc(-c2cccc([N+](=O)[O-])c2)s1 | 2.17%
3 | COc1ccc(C(C(=O)NC(C)(C)C)N(Cc2cccs2)C(=O)CCC(=O)Nc2cc(C)on2)cc1 (stereo not drawn) | -3.34%
4 | Cc1ccc(OCC(=O)Nc2cccc(-c3nnc(-c4ccccc4)o3)c2)c(C)c1 | 2.43%
5 | O=C(NC1CCCCC1)C(c1ccncc1)N(C(=O)Cn1nnc(-c2cccs2)n1)C1CCCC1 (stereo not drawn) | 0.4%
6 | CCOC(=O)NNS(=O)(=O)c1cc(Br)ccc1Br | -1.42%
7 | CCC(=O)N(C)CCc1cc2c(c(OC)c1/C=N/NC(=O)c1ccccc1O)OCO2 | -6.1%
8 | CCc1ccc(NC(=O)CSCCO)cc1 | -0.74%
9 | Cc1cccc(C)c1OCC(=O)NCc1nnc(SCC(=O)NC2CCCCC2)n1C | 3.03%
10 | N#Cc1c(N)sc(=S)c2c1CCCCC2 | 23.8% (active)
11 | COCCn1c(SCC(=O)Nc2cccc(OC)c2)nc2c(oc3ccccc32)c1=O | -5.31%
12 | CC(/C=C1\SC(=S)N(NC(=O)c2ccccc2C)C1=O)=C\c1ccccc1 | 4.17%
13 | CCc1nnc(NS(=O)(=O)c2ccc(NC(=S)NC(=O)c3ccc(Br)cc3)cc2)s1 | 21.6%
14 | CCCCCCOc1ccc(C(=O)NCCCn2ccnc2)cc1 | -4.66%
15 | O=C(CN(c1ccccn1)S(=O)(=O)c1ccccc1)Nc1ccccc1 | -0.68%
16 | CC1CCc2nc3ccc(S(=O)(=O)N4CCC(C(=O)N5CCCCC5)CC4)cc3c(C(=O)O)c2C1 (stereo not drawn) | 7.8%
17 | CCN1CC(CN(C)Cc2cn(-c3cccc(C)c3)nc2-c2cccc(F)c2)CC1=O (stereo not drawn) | 0.42%
18 | O=C(c1nc2ccccn2c1CN1CCC(Cc2ccccc2)CC1)N1CCCC1 | 5.48%
19 | CCc1ccc(N2CC(C(=O)Nc3cc(C)ccc3F)CC2=O)cc1 (stereo not drawn) | 1.79%
20 | COCc1nnc(NC(=O)c2sc3ccccc3c2Cl)s1 | 17.9%
21 | Cn1c(SCC(=O)Nc2nccs2)nnc1C12CC3CC(CC(C3)C1)C2 | 6.61%
22 | CCCCN1CNC(=S)N(CCc2ccccc2)C1 | 2.11%
23 | COc1ccccc1N1CCN(c2nc3ccccc3nc2C(C#N)C(=O)OC(C)C)CC1 (stereo not drawn) | 1.03%
24 | COc1cc(C=C2C(=O)c3ccccc3C2=O)ccc1O | 12.8%

Row | Compound | inhibition
25 | Cc1nc(NCc2ccccc2)sc1C(=O)Nc1ccccc1 | -1.78%
26 | CCCCCCCc1ccc(C2NC(=S)NC3=C2C(=O)c2ccccc23)cc1 (stereo not drawn) | 3.12%
27 | CCOC(=O)c1[nH]c2ccc(Br)cc2c1NC(=O)CCN1CCOCC1 | 4.62%
28 | O=C(O)C(Oc1ccc2c3c(c(=O)oc2c1)CCC3)c1ccccc1 (stereo not drawn) | 24.2% (active)
29 | CC(C)NC(=O)c1sc2nc(-c3cccs3)cc(-c3cccs3)c2c1N | 24.2% (active)
30 | COc1cc(C)c(S(=O)(=O)NC2CC(C)(C)NC(C)(C)C2)cc1C | -4.25%
31 | Cc1ncc(CO)c(/C=N/NC(=O)c2ccc(O)cc2)c1O | 7.46%
32 | CCOC(=O)c1c(-c2ccc(F)cc2)csc1NC(=O)c1c(-c2ccccc2)noc1C | 0.4%
33 | Cc1cc(C(C)(C)C)ccc1OCCN1CCCC1 | 8.65%
34 | COc1cc(CCC(=O)OCC(=O)Nc2c(C)cccc2C(C)C)cc(OC)c1OC | -0.28%
35 | CN(Cc1cnccn1)Cc1c(C(=O)N2CCc3ccccc3C2)nc2ccc(Cl)cn12 | 1.48%
36 | Cc1oc(C(=O)O)cc1COc1ccc2c3c(c(=O)oc2c1C)CCC3 | 7.51%
37 | CCCCCC(=O)N(O)C1CC(=O)N(c2ccccc2)C1=O (stereo not drawn) | 11.5%
38 | COc1ccc(/C=C2/C(=N)N3C(=NC2=O)Sc2cc(S(C)(=O)=O)ccc23)cc1OC | 4.37%
39 | Cc1cc(C(=O)COC(=O)c2nccnc2N)c(C)n1C | 6.62%
40 | Cc1cccc(NC(=O)N2CCC(c3nc4ccccc4o3)CC2)c1 | 10%
41 | CCCCn1c(NS(=O)(=O)c2ccc(C)cc2)c(S(=O)(=O)c2ccccc2)c2nc3ccccc3nc21 | 11.6%
42 | Cc1cc(C)nc(N/N=C/c2ccccc2OCc2ccc(Br)cc2)n1 | 1.44%
43 | COCCCNC(=O)c1cc2c(=O)n3cccc(C)c3nc2n(C(C)C)c1=N | 21.8%
44 | COc1ccc(C2=NOC(C(=O)Nc3cc(C)on3)C2)cc1OC (stereo not drawn) | 9.84%
45 | COc1ccc2cc3cc(C(=O)NCCN4CCN(c5ccccc5F)CC4)oc3nc2c1 | -0.03%
46 | CCOC(=O)CSc1nc(C)c2cccc(C)c2n1 | 0.76%
47 | COc1ccc(-c2nn(-c3ccccc3)cc2CNCCN2CCOC2=O)c(F)c1 | -5.99%
48 | CC1=C(C#N)C(=O)NC(=O)/C1=C\c1ccc(-c2cc(C)c(C)cc2[N+](=O)[O-])o1 | 11.9%
